Assay outcomes: PubChem, National Center for Advancing Translational Sciences (NCATS)
RORgamma inh – qHTS for inhibitors of ROR gamma transcriptional activity. Nuclear receptor ROR-gamma (Mus musculus), P51450. Drosophila S2 Gal4-RORgamma UAS-luciferase reporter, 20 h. Potency, µM (highest dose often 53.6 µM), for inactives: at the highest dose activity change, negative = inhibition, actives largely listed as inhibitors. 5.4% of 310,000 active. AID 2551, 2010; also: potency is read from the fitted curve at half-maximal effect; % is scaled to controls: 0 for no effect and ±100 for the full control effect; nearly all actives have a fitted effect of over 60% in size
Target sequence (P51450 whole entry, looked up, the tested form may be a part): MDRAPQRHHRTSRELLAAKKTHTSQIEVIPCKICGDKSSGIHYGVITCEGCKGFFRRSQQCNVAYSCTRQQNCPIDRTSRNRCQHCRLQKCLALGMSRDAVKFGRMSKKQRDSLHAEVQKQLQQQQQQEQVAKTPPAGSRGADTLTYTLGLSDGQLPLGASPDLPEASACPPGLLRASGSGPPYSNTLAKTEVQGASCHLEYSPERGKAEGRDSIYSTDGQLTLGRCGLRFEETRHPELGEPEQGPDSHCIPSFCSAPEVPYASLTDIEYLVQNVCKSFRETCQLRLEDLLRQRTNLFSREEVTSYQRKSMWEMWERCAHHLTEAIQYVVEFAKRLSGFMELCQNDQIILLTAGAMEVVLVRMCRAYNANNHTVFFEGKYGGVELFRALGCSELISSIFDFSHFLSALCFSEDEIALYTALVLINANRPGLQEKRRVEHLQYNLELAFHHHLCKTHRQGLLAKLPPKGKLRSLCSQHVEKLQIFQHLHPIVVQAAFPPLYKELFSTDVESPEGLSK
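In this cell-based reporter format, copper sulfate (700 uM final) drives Gal4–ROR gamma fusion expression from a metallothionein promoter in Drosophila Schneider cells; compounds preincubated 1 hr, reporter read after 20 hr at ambient temperature.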
Six1-Eya2 blk – qHTS Assay for Inhibitors of the Six1/Eya2 Interaction. Homeobox protein SIX1 (Homo sapiens) + Protein phosphatase EYA2 (Homo sapiens), …. 0.56% of 360,000 active. activity change, % (concentration not given with the values). AlphaScreen GST-Six1/His-Eya2 binding, biochemical; hits give low values; in the data active = activity change below about -65%; inconclusive = mostly about -30% to -63%; also: % is scaled to controls: 0 for no effect and ±100 for the full control effect
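Six1/Eya2 binding was read as AlphaScreen signal after compounds were pinned into GST-Six1 plus His-tagged Eya2 (5X stock 250/500 nM) in pH 8.0 Tris/NaCl/TCEP buffer, beads added, then incubated 1 h, 37 C, dark.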
CtBP-E1A blk – qHTS Assay for Inhibitors of the CtBP/E1A Interaction | AID 651724, 2012 | activity change, % (test concentration not listed) | AlphaScreen GST-E1A/His-CtBP binding, 1536-well; hits give low values | 0.49% of 340,000 active; in the data active = activity change below about -65%; inconclusive = mostly about -30% to -63%; also: % is scaled to controls: 0 for no effect and ±100 for the full control effect
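Homogeneous bead-based format: GST-tagged E1A captured on glutathione donor beads, His-tagged CtBP on nickel acceptor beads; compounds precede bead addition by 2 h at 37 °C.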
p53 reactivation – qHTS assay for re-activators of p53 using a Luc reporter. H1299 p53-A138V BP100-luciferase reporter, luminescence, 24 h. 0.063% of 320,000 active. Potency, µM (highest dose often 92.2 µM), for inactives: top-dose activity change, positive = activation, usual class: activators. AID 504706, 2011; also: potency is read from the fitted curve at half-maximal effect; % of control where 0% means no effect; nearly all actives have a fitted effect of over 45% in size
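p53-null H1299 cells stably carrying temperature-sensitive p53-A138V and a BP100-luciferase reporter were pinned with compounds (4-point, 1:5 series) and held 24 hrs at 37 deg C. Luminescence was read 10 min after detection reagent.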
Gal4-VP16 FLuc – VP16 counterscreen qHTS for inhibitors of ROR gamma transcriptional activity | Potency, µM (top dose mostly 53.6 µM), for inactives: at the top dose activity, negative = inhibition, usual class: inhibitors | Drosophila S2 Gal4-VP16 UAS-luciferase, luminescence, 20 h | 3.5% of 310,000 active;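 also: Gal4-VP16 expression switched on by copper sulfate through the metallothionein promoter; potency is read from the fitted curve at half-maximal effect; % is scaled to controls: 0 for no effect and ±100 for the full control effect; nearly all actives have a fitted effect of over 50% in size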
* = called active by the depositor; u = inconclusive; x = not tested or not shown; ! = repeats disagree. Sampled rows, rich in hits. Any-hit rate of the full collection: about 5.4%. Unless noted, calls follow the shape of the dose curve; as a rule, active = well fitted curve in the direction sought with a large enough effect; inconclusive = small, poorly fitted or top-dose-only effect, or another doubt; inactive = no such curve, though single readings can be large; an effect the other way counts as inactive or inconclusive.

SMILES	RORgamma inh	Six1-Eya2 blk	CtBP-E1A blk	p53 reactivation	Gal4-VP16 FLuc
CSc1ccc(/C=N/Nc2nc(C)cc(C)n2)cc1	11.2µM*	0.1	-0.1	2.1%	u
CC(=O)N1CCN(c2ccc(NCc3ccccc3)cc2)CC1	23.3%	-13.1	-2.9	u	10.6%
O=C(O)c1cc2cc(Cl)cc(Cl)c2oc1=O	-27.4%	u	-74.2*	9.9%	-21.9%
COc1cc(C2NC(=O)NC(c3ccccc3)=C2C(C)=O)ccc1OCC#N (stereo unspecified)	20.8%	1.5	7.8	-11.3%	-12.6%
O=S(=O)(c1ccc(Oc2ccccc2)cc1)N1CCOCC1	12.9%	9.6	7.0	0.1%	-14.2%
COc1ccccc1OCC(=O)N/N=C/C=C/c1ccc([N+](=O)[O-])o1	11.2µM*	-11.6	-3.1	u	10µM*
CCN(CC)C(=S)S	u	x	x	x	3.55µM*
FC(F)Oc1ccc(NC(=S)NCc2ccccc2)cc1Cl	14.1µM*	4.9	8.3	10.0%	u
N#CC1=C(N)SC2(CCCCC2)SC1c1ccccc1 (stereo unspecified)	6.31µM*	-9.1	0.2	-1.2%	u
CNC(=S)N1N=C(c2ccccc2)CC1c1ccccc1Cl (stereo unspecified)	17.8µM*	7.8	3.5	-1.2%	-9.3%
Cc1ccc(NC(=S)c2ccc(N(C)C)cc2)cc1	10µM*	-21.9	-13.9	u	u
O=C(N/N=C/c1ccccc1F)c1cc2c(ccc3ccccc32)o1	u	4.0	5.5	-3.6%	u
CCC(C)Sc1nc2ccccc2n1CC(=O)O (stereo unspecified)	12.6µM*	5.6	3.2	-5.2%	2.4%
O=C(NCc1n[nH]c(=S)n1-c1ccc(Cl)c(Cl)c1)c1cccs1	15.8µM*	3.4	2.6	0.4%	5.6%
CCCCNC(=S)NNC(=O)c1cccnc1	u	-1.5	3.4	0.2%	11.2µM*
CS(=O)(=O)N1CCC2(CCN(c3ccccn3)CC2)CC1	-5.4%	x	x	x	-1.2%
Cc1c(/C(O)=C2/C(=O)C(=O)N(CCN3CCOCC3)C2c2ccccn2)cnn1-c1ccccc1 (stereo unspecified)	1.12µM*	-13.4	-4.3	10.8%	u
Cc1nc(N/N=C/c2ccc(O)cc2O)cc(N2CCOCC2)n1	u	-78.7*	-93.4*	x	-14.0%
COc1ccc(C2NC(=S)NC(C)=C2C(=O)N2CCOCC2)cc1 (stereo unspecified)	-16.2%	-0.7	3.3	1.8%	-0.6%
CCCCc1ccc(NC(=S)NN2CCOCC2)cc1	-7.9%	2.5	0.6	u	-26.0%
CC(C)(C)c1ccc(C(=O)c2c[nH]c(C(=O)NCC3CCCO3)c2)cc1 (stereo unspecified)	u	-6.3	-2.3	8.0%	12.6µM*
Cc1ccc(Cl)cc1N1CCN(C(=O)Cn2ccc3ccccc3c2=O)CC1	32.1%	0.0	-0.9	8.6%	9.5%
CCn1nnc(NC(=O)CSc2ccc(Cl)cc2)n1	1.1%	-4.0	1.0	2.0%	10.5%
COc1ccc(NC(=S)NNC(=O)CNc2ccc(Cl)cc2)cc1	5.62µM*	-4.2	-5.9	-2.9%	7.94µM*
c1ccn2cc(-c3ccc4c(c3)OCCO4)nc2c1	3.55µM*	6.2	x	-0.1%	u
SMILES	RORgamma inh	Six1-Eya2 blk	CtBP-E1A blk	p53 reactivation	Gal4-VP16 FLuc
CCCN(C)C1CN(Cc2cn(Cc3ccc(F)cc3)nn2)S(=O)(=O)C1 (stereo unspecified)	x	3.9	4.6	x	x
CN(C)c1ccc(-c2nc3ccccn3c2/N=C/c2ccc(Br)cc2)cc1	7.08µM*	-9.0	-21.5	u	8.91µM*
COC(=O)N1CCC2(CC1)CN(c1cccc(-c3ccccc3)c1)C2	23.5%	x	x	x	-1.5%
O=C(NCc1ccccc1)c1ncn(Cc2ccccc2)c1C(=O)NCc1ccccc1	x	-7.9	4.9	2.0%	x
Cc1c(C(=O)Nc2nc(-c3ccccn3)cs2)oc2ccccc12	x	-73.3*	-86.2*	u	x
COCCCn1c(O)c(/C=C2\N=C(C#N)C(=Nc3ccc(C)cc3)O2)sc1=S	u	-19.9	-12.5	7.4%	u
